GRP78 ERSR act: qHTS for Inducers of the Endoplasmic Reticulum Stress Response (ERSR) in Human Glioma: qHTS | 0.02% of 420,000 active | AID 602332, 2012 | Potency, µM, for the others: top-dose activation, hits mostly activators | U87-MG GRP78 promoter luciferase reporter, 16 h; note: series mostly up to about 76 µM; % of control where 0% means no effect; nearly all actives have a fitted effect of over 35% in size
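Stably transfected U87-MG human glioma cells carrying a GRP78-based luminescent sensor were seeded at 1000 cells/well, pin-dosed with compounds and incubated 16 h. Luciferase reagent was then added, and end-point luminescence was read after 10 min at room temperature.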
VDR inhibitor: Inhibitors of the vitamin D receptor (VDR): qHTS. VDR-SRC2-3 peptide fluorescence polarization, 2 h. Potency, µM, for the others: max response, negative = inhibition, usual class: inhibitors. 0.93% of 400,000 active. AID 504847, 2011; note: % is set by controls: 0 for no effect and ±100 for the full control effect
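Compounds are added to VDR with labelled SRC2-3 coactivator peptide and held 2 h at room temperature. Inhibition of the VDR–peptide interaction is then read as a change in fluorescence polarization.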
G9a block: qHTS Assay for Inhibitors of Histone Lysine Methyltransferase G9a | Potency, µM (highest dose often 102 µM), for inactives: top-dose activity, negative = inhibition, actives largely listed as inhibitors | G9a H3K9 monomethylation, AlphaScreen, 2 h | 8.8% of 350,000 active | AID 504332, 2011 | Histone-lysine N-methyltransferase EHMT2 (Homo sapiens), Q96KQ7; note: % is set by controls: 0 for no effect and ±100 for the full control effect; nearly all actives have a fitted effect of over 75% in size
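Enzyme 20 nM + cpd, 15 min RT; add b-H3K9 pep 500 nM / SAM 20 uM; 2 h RT; anti-H3K9me1 Ab 0.5 ug/mL + SA donor / anti-rabbit acceptor beads 20 ug/mL each, 10 min; AlphaScreen read.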
Sfp inh: qHTS Assay for Inhibitors of Bacillus subtilis Sfp phosphopantetheinyl transferase (PPTase). 4'-phosphopantetheinyl transferase ffp (Bacillus subtilis), Q9F4F7. Biochemical Sfp PPTase activity, qHTS. Potency, µM, inactives show largest response in the series, negative = inhibition, hits mostly inhibitors. 3.5% of 310,000 active;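 note: the enzyme is Sfp with the accession as filed and its product quenches rhodamine fluorescence; 0% = enzyme reaction without inhibitor and -100% = no enzyme wells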
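Compounds were incubated with enzyme (final 15 nM) for 15 min at room temperature before substrate addition started the reaction. Fluorescence at 525 nm excitation, 598 nm emission was recorded immediately and after 30 minutes.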
12-LOX inh: Primary qHTS assay for inhibitors of human arachidonate 12S-lipoxygenase (ALOX12): Round 2. 1.1% of 580,000 active. purified 12hLO, xylenol orange hydroperoxide absorbance. Polyunsaturated fatty acid lipoxygenase ALOX12 (Homo sapiens), P18054. Potency, µM (top dose mostly 108 µM), for inactives: top-dose activity change, negative = inhibition, most hits filed as inhibitors; note: % is set by controls: 0 for no effect and ±100 for the full control effect
Target sequence (P18054 whole entry, looked up): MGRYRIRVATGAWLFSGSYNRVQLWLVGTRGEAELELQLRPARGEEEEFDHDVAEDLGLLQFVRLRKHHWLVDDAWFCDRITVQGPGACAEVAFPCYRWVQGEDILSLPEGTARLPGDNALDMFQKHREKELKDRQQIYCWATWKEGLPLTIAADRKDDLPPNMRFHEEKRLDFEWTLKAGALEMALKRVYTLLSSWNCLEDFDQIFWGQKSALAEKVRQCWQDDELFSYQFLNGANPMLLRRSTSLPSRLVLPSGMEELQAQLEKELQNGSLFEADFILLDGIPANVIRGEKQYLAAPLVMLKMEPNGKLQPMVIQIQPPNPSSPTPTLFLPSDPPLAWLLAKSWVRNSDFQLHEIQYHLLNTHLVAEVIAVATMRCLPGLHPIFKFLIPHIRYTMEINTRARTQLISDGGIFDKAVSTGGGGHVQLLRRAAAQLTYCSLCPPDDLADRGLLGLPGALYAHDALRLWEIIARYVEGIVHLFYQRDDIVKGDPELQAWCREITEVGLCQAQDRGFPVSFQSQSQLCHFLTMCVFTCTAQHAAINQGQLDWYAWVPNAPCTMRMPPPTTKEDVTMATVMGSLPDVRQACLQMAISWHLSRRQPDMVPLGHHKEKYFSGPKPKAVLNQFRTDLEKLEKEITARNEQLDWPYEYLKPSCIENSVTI
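Purified human 12hLO (150 nM final) in 25 mM Hepes, 0.01% Triton X-100, pH 7.0 was preincubated 15 min at room temperature with compound. Then 40 uM arachidonic acid was added, 30 min. Hydroperoxide was read by Fe-XO absorbance ratio 573/405 nm.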
* marks the source's active call; other numbers are inactive results; ? = inconclusive; . = not tested or not shown; [ ] = remark or other dose. This is one part of a sample in which hits are shown more often than they occur. Calls come from the whole dose curve; as a rule, active = well fitted curve in the direction sought with a large enough effect; inconclusive = small, poorly fitted or top-dose-only effect, or another doubt; inactive = no such curve, though single readings can be large; an effect the other way counts as inactive or inconclusive. Potency is the fitted concentration of half-maximal effect.

SMILES	GRP78 ERSR act	VDR inhibitor	G9a block	Sfp inh	12-LOX inh
Cc1noc(C)c1-c1nccc(N(C)Cc2ccco2)n1	-5%	45µM*	12%[0.501 µM]	?	?
Oc1cc2c(c(Cl)c1O)CCNCC2c1ccccc1 (stereo not given)	?	?	11µM*	50µM*	?
Cc1cccc2sc(NC(=O)C3=NN(c4ccccc4)C(=O)CC3)nc12	-3%	-8%	50µM*	-2%	-2%
Nn1c(COc2cccc(Br)c2)nnc1SCC(=O)N1CCc2ccccc2C1	-5%	-11%	40µM*	0%	0%
COc1cc(CN2C(=O)C(=O)c3cc(C)ccc32)ccc1OCCC(C)C	.	.	.	.	-28%
O=C(O)c1ccccc1-c1c2cc(Br)c(=O)c(Br)c-2oc2c(Br)c(O)c(Br)cc12	-4%	35µM*	?	79µM*	.
O=C(Cc1ccc(Cl)cc1)NC1CCN(c2cc(-c3cccs3)[nH]n2)C1 (stereo not given)	.	.	.	.	3%
Cc1ccc(CN2CCN(/N=C/c3cc(Br)ccc3F)CC2)cc1	-6%	7%	56µM*	5%	8%
Cc1ccc(-c2cn(-c3ccccc3)c(SCC(=O)NC3CCS(=O)(=O)C3)n2)cc1C (stereo not given)	0%	8%	2µM*	-11%	-1%
O=C(c1ccc([N+](=O)[O-])o1)N1CCN(c2nc3c(Cl)cccc3s2)CC1	-3%	-9%	35µM*	.	-4%
CCOC(=O)CCC(=O)Nc1cc(S(=O)(=O)N2CCOCC2)ccc1N1CCCCC1	-4%	15%	25%[59 µM]	.	-5%
O=C1OC(c2ccc(Br)cc2)=N/C1=C\c1ccco1	-2%	24%	-35%	22%	-28%
C=CCOc1cccc(NC(=O)C2CCCCC2)c1	.	.	.	.	-5%
O=C(/C=C/c1ccco1)OCC(=O)C12CC3CC(CC(C3)C1)C2	.	.	.	.	40µM*
O=C(CSc1nc(C2CC2)nc2ccccc12)Nc1ccccc1	-6%	?	21%[59 µM]	13%	-3%
O=C(CCS(=O)(=O)c1ccc(Br)s1)Nc1ccccc1Br	-1%	4%	50µM*	17%	-2%
COc1cccc(C(=O)CSc2nnc(-c3cc4ccccc4o3)n2C)c1	.	.	.	.	20%
O=C1NCc2ccccc2CC12CCCCN2Cc1ccc(CO)o1 (stereo not given)	.	.	.	.	4%[6.33 µM]
CC(=O)c1cn(CC(=O)Nc2ccncc2)c2ccccc12	.	.	.	.	20%
CCN1CCCc2cc(CN(CCN3CCOCC3)C(=S)Nc3ccc(C)cc3)ccc21	18%	3%	13µM*	17%	?
COc1ccc(OC)c2sc(N(CCCN(C)C)C(=O)c3ccc(S(=O)(=O)N4CCc5ccccc5C4)cc3)nc12	.	.	8.9µM*	.	.
COc1ccc2c(C)c(CC(=O)NCCCn3ccnc3)c(=O)oc2c1C	.	.	.	.	13%
O=C1CC(NNc2ccccc2)C(=O)N1c1ccccc1 (stereo not given)	0%	-23%	8.9µM*	1%	45µM*
COc1ccc(/C=N/OCc2ccc(Br)cc2)cc1OCc1ccccc1	.	.	.	.	2%
O=C(C(Sc1nnc(-c2cccnc2)n1-c1ccccc1)c1ccccc1)N1CCCC1 (stereo not given)	.	.	.	.	-6%
O=S1(=O)c2ccccc2N(Cc2ccc(Cl)cc2)c2ccccc21	-5%	6%	-22%[59 µM]	.	-7%
Cc1onc(C(=O)N2CCCCCCNC(=O)[C@@H]3CCCC[C@@H]32)c1Cn1cccn1	.	.	.	.	23%
